# Data taken from PubChem BioAssay (NCATS).
# Inconclusive results are not listed. The source made the active and inactive calls. Calls follow the shape of the dose curve; as a rule, active = well fitted curve in the direction sought with a large enough effect; inconclusive = small, poorly fitted or top-dose-only effect, or another doubt; inactive = no such curve, though single readings can be large or run the other way. Where a SMILES comes first, the peptide text is derived from it. Bridges are numbered along the chain shown (N, C = ends). [ ]: non-standard residue; d: D form. hArg = N=C(N)NCCCC[C@H](N)C(=O)O; Mpa = O=C(O)CCS
# Test: qHTS Assay for Identifying Gametocytocidal Compounds (AID 743244);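 also: actives lower the fluorescent signal which means gametocytes are killed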
# Conditions: P. falciparum 3D7 stage III-V gametocytes, alamarBlue, 72 h; max response: active compounds read low
# Excerpt: Malaria cases and deaths have dropped 50% in 29 countries since 2000 due to the combined effects of long-lasting insecticidal bednets, indoor residual spraying, and artemisinin-based combination therapies (ACTs). This success has raised hopes for malaria eradication and consequently stimulated interest in developing new reagents that block gametocyte transmission such as novel and safe gametocytocidal drugs. However, previous drug development efforts have focused primarily on the asexual parasites that cause symptoms, but not malaria transmission. Consequently, patients can remain infectious for weeks after the clearance of asexual parasites and clinical symptoms. To be transmitted from person to person via a mosquito, the parasites must switch from asexual to sexual development and produce male and female gametocytes. Malaria gametocytes consist of five stages (I, II, III, IV and V). The late stage gametocytes (III, IV and V) are difficult to be cultured in vitro and the long lifespan of mature gametocytes allows them being transmitted from host to mosquitoes unless they are completely eliminated by gametocytocidal agents. To identify gametocytocidal compounds which are capable of killing late stage P. falciparum gametocytes, a high throughput gametocyte viability assay was employed. This assay uses oxidoreduction indicator, alamarBlue, as a general measure of metabolic activity of gametocytes. Within live cells, the nonfluorescent resazurin is reduced to resorufin, a bright red fluorescence dye. Fluorescence decreases upon treatment of gametocytocidal compounds. P. falciparum gametocyte (3D7 strain) was used in this study.
# The 1536-well gametocycidal viability assay was based on the previous method of Tanaka et al. Stage III-V gametocytes were tested against three compound libraries, including 4265 compounds from NCGC pharmaceutical collection, 400 from Malaria Box library, and 550 from an internal collection of kinase inhibitors. Briefly, 2.5 ul/well incomplete medium was dispensed into each well of 1,536-well plates using the Multidrop Combi followed by 23 nl compound transferring using the NX-TR Pintool (WAKO Scientific Solutions, San Diego, CA). Then, 2.5 ul/well of gametocytes was dispensed with a seeding density of 20,000 cells/well using the Multidrop Combi. The assay plates were incubated for 72 h at 37C with 5% CO2. After addition of 5 ul/well of 2X AlamarBlue dye (Life Technologies, cat. no. DAL1100), the plates were incubated for 24 h at 37C with 5% CO2 and then were read in a fluorescence detection mode (Ex = 525 nm, Em = 598 nm) on a ViewLux plate reader (PerkinElmer).
# % is scaled to controls: 0 for no effect and ±100 for the full control effect.
row,SMILES,max response
1,NC(=O)[C@@H]1CSSCCC(=O)N[C@@H](CCCCN=C(N)N)C(=O)NCC(=O)N[C@@H](CC(=O)O)C(=O)N[C@@H](Cc2c[nH]c3ccccc23)C(=O)N2CCC[C@H]2C(=O)N1 ([Mpa][hArg]GDWPC-NH2; disulfide 1-7),6.22% (inactive)
2,Cc1cc(C)c(NC(=O)CN(CC(=O)O)CC(=O)O)c(C)c1Br,9.03% (inactive)
3,COc1ccc2cc(CCC(C)=O)ccc2c1,-1.38% (inactive)
4,NC(=O)N[C@@H](CCC(=O)O)C(=O)O,-4.71% (inactive)
5,O=C(O)CCCc1ccccc1,13.9% (inactive)
6,O=C(O)/C=C/c1ccc(Cn2ccnc2)cc1,13.5% (inactive)
7,Cc1cc(NC(=O)C2=C(O)c3ccccc3S(=O)(=O)N2C)no1,-9.54% (inactive)
8,COc1ccc(-c2cc(=O)c3c(O)cc(O[C@@H]4O[C@H](CO[C@@H]5O[C@@H](C)[C@H](O)[C@@H](O)[C@H]5O)[C@@H](O)[C@H](O)[C@H]4O)cc3o2)cc1O,-2.29% (inactive)
9,CCCCCC(N)=O,2.77% (inactive)
10,FC(F)(F)C(Cl)Br (stereo not given),-11.3% (inactive)
11,C/C=C1\[C@H]2C=C(C)C[C@]1(N)c1ccc(=O)[nH]c1C2,2.62% (inactive)
12,O=C(Cn1ccnc1[N+](=O)[O-])NCc1ccccc1,-2.89% (inactive)
13,CCOc1cc(NC(C)=O)ccc1C(=O)OC,7.76% (inactive)
14,COC(=O)c1ccccc1C(=O)c1ccc(OCCN2CCCCC2)cc1,-9.15% (inactive)
15,CNc1c2c(nn1C)CCCC2,6.79% (inactive)
16,COC(=O)c1ccc(O)cc1,-9.3% (inactive)
17,Cc1[nH]c(C)c(Cl)c(=O)c1Cl,-2.25% (inactive)
18,C[N+]1(C)CCCC(OC(=O)C(O)(c2ccccc2)c2ccccc2)C1 (stereo not given),8.34% (inactive)
19,C1CCN2C[C@@H]3C[C@@H](CN4CCCC[C@@H]34)[C@H]2C1,2.03% (inactive)
20,CCOC(=O)OC(C)OC(=O)[C@@H]1N2C(=O)[C@@H](NC(=O)[C@H](N)c3ccccc3)[C@H]2SC1(C)C (stereo not given in full),15.8% (inactive)

row,SMILES,max response
1,CCN[C@H]1CN(CCCOC)S(=O)(=O)c2sc(S(N)(=O)=O)cc21,21.3% (inactive)
2,O=c1[nH]c(=O)n([C@H]2C[C@H](O)[C@@H](CO)O2)cc1I,3.28% (inactive)
3,O=C1c2ccccc2C(=O)C1c1ccc(Br)cc1,-7.34% (inactive)
4,C[C@@H]1O[C@@H](OC[C@H]2O[C@@H](Oc3c(-c4ccc(O)c(O)c4)oc4cc(O)cc(O)c4c3=O)[C@H](O)[C@@H](O)[C@@H]2O)[C@H](O)[C@H](O)[C@H]1O,3.71% (inactive)
5,CCc1cccc(CC)c1NC(=O)CN(CC(=O)O)CC(=O)O,12.1% (inactive)
6,Cc1ncc(CO)c(CN)c1O,6.59% (inactive)
7,CC[N+](C)(CC)CCOC(=O)C1c2ccccc2Oc2ccccc21,7.42% (inactive)
8,Nc1ccncc1N,8.86% (inactive)
9,O=c1[nH]c(=O)c2ccccc2o1,-4.26% (inactive)
10,Cc1ccc(S(=O)(=O)NC(=O)NC2CCCCC2)cc1,0.0407% (inactive)
11,NCC1CCC(C(=O)Oc2ccc(CCC(=O)O)cc2)CC1 (stereo not given),9.03% (inactive)
12,NS(=O)(=O)c1cc2c(cc1C(F)(F)F)NCNS2(=O)=O,-4.2% (inactive)
13,CC(=O)Oc1cccc(O)c1,2.07% (inactive)
14,CCOC(=O)[C@H](CCc1ccccc1)N[C@@H](C)C(=O)N1CCC[C@H]1C(=O)O,-2.72% (inactive)
15,CCCCCCCCCCC(CO)CCCCCCCC (stereo not given),-4.55% (inactive)
16,Cc1cc(-n2nc3ccc(Cl)cc3n2)c(O)c(C(C)(C)C)c1,-8.61% (inactive)
17,COc1ccccc1Oc1c(NS(=O)(=O)c2ccc(C(C)(C)C)cc2)nc(-c2ncccn2)nc1OCCO,-3.79% (inactive)
18,Cc1cc(OI)c(C(C)C)cc1-c1cc(C(C)C)c(OI)cc1C,3.81% (inactive)
19,CC1(C)S[C@@H]2[C@H](NC(=O)C(C(=O)O)c3ccccc3)C(=O)N2[C@H]1C(=O)O (stereo not given in full),-0.734% (inactive)
20,CC1(c2ccccc2)OC(C(=O)O)=CC1=O (stereo not given),25.1% (inactive)
